# Experimental data taken from the supplement of paper PMC11634586.
# Structures can show the parent of a compound that is named as a salt. A number with no mark means an inactive call.
# Test system: NCI-H1688
# Test: inhibition of cell viability relative to untreated control (fraction); higher = stronger growth inhibition, active = 0.5 or more
# Conditions: 30 µM; 24 h
# Method: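 Natural product library (TargetMol, 640 compounds) screened on NCI-H1688 SCLC cells at 30 µM for 24 h; viability by CCK-8 absorbance at 450 nm, normalised to untreated control and expressed as inhibition rate (fraction). Compounds with >50% reduction in viability were selected as hits.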
row,Compound,inhibition of cell viability
1,C[C@@H]1CC[C@@]2(OC1)O[C@H]1[C@@H](O)[C@H]3[C@@H]4CC[C@H]5C[C@@H](O[C@@H]6O[C@H](CO)[C@H](O[C@@H]7O[C@H](CO)[C@@H](O)[C@H](O[C@@H]8OC[C@@H](O)[C@H](O)[C@H]8O)[C@H]7O[C@@H]7O[C@H](CO)[C@H](O)[C@H](O[C@@H]8O[C@H](CO)[C@@H](O)[C@H](O)[C@H]8O)[C@H]7O)[C@H](O)[C@H]6O)[C@H](O)C[C@]5(C)[C@H]4CC[C@]3(C)[C@H]1[C@@H]2C [Digitonin],1.01 (active)
2,C[C@H]1O[C@H](O[C@H]2[C@H](O)[C@@H](O)[C@@H](O)[C@H](O)[C@@H]2O)[C@@H](N)C[C@@H]1NC(=N)C(=O)O [Kasugamycin hydrochloride],0.294
3,C=C[C@@H]1C2=CCOC(=O)C2=CO[C@H]1O[C@@H]1O[C@H](CO)[C@@H](O)[C@H](O)[C@H]1O [Gentiopicrin],-0.0346
4,C=C[C@H]1CN2CC[C@H]1C[C@H]2[C@H](O)c1ccnc2ccccc12 [Cinchonidine],-0.042
5,CC(=O)[C@]1(O)CC[C@@]2(O)[C@]1(C)[C@H](OC(=O)/C=C(\C)C(C)C)C[C@@H]1[C@@]3(C)CC[C@H](O)CC3=CC[C@]12O [Caudatin],0.161
6,CCN1C[C@]2(OC(=O)c3ccccc3NC(C)=O)CC[C@H](OC)[C@@]34[C@@H]2C[C@@H]([C@@H]13)[C@@]1(O)C[C@H](OC)[C@H]2C[C@@H]4[C@]1(O)[C@H]2OC [Lappaconitine],-0.0777
7,CNCC(O)c1ccc(O)cc1 (stereo not given) [Synephrine],0.204
8,NCCc1c[nH]c2ccccc12 [Tryptamine],-0.188
9,C[C@H]1C(=O)O[C@@H]2CCN3CC=C(COC(=O)[C@](C)(O)[C@]1(C)O)[C@H]23 [Monocrotaline],0.161
10,CC(C)(C)[C@]1(O)CC2OC(=O)CC23C(=O)OC2OC(=O)[C@H](O)C231 (stereo not given in full) [Bilobalide],0.155
11,CN(C)CCc1ccc(O)cc1 [Hordenine],0.0129
12,COC1=C[C@]23CCCN2CCc2cc4c(cc2[C@@H]3[C@@H]1O)OCO4 [Cephalotaxine],0.394
13,O=C1C=CC[C@@H]2[C@H]3CCCN4CCC[C@@H](CN12)[C@@H]34 [Sophocarpine],-0.484
14,Cc1c2ccncc2c(C)c2c1[nH]c1ccccc12 [Ellipticine],0.996 (active)
15,COc1cc([C@@H]2c3cc4c(cc3[C@H](O)[C@H]3COC(=O)[C@H]23)OCO4)cc(OC)c1OC [Podophyllotoxin],0.839 (active)
16,CC(=O)O[C@H]1C[C@H](O[C@H]2[C@@H](O)C[C@H](O[C@H]3[C@@H](O)C[C@H](O[C@H]4CC[C@@]5(C)[C@H](CC[C@@H]6[C@@H]5C[C@@H](O)[C@]5(C)[C@@H](C7=CC(=O)OC7)CC[C@]65O)C4)O[C@@H]3C)O[C@@H]2C)O[C@H](C)[C@H]1O[C@@H]1O[C@H](CO)[C@@H](O)[C@H](O)[C@H]1O [Lanatoside C],0.994 (active)
17,CC(C)=CCOc1c2occc2cc2ccc(=O)oc12 [Imperatorin],0.0251
18,CN(CC(=O)O)C(=N)NP(=O)(O)O [Creatine phosphate disodium salt],0.256
19,CC(=O)O[C@H]1[C@H]2[C@@H](OC(=O)Cc3ccccc3)[C@@H](C)C[C@]2(OC(C)=O)C(=O)/C(C)=C/[C@@H]2[C@H](CC[C@@]13CO3)C2(C)C [Euphorbiasteroid],0.499
20,C[C@@]12C(=O)OC(=O)[C@]1(C)[C@H]1CC[C@@H]2O1 [Cantharidin],0.983 (active)
21,O=C1C=CC[C@@H]2[C@H]3CCC[N+]4([O-])CCC[C@@H](CN12)[C@@H]34 (stereo not given in full) [Oxysophocarpine],-0.0366
22,O=C(O)CC[N+](=O)[O-] [Bovinocidin],-0.0746
23,C[C@]12CCC(=O)C=C1CC[C@@H]1[C@@H]2C(=O)C[C@]2(C)C(=O)CC[C@@H]12 [Adrenosterone],-0.0418
24,C[C@]12CC[C@H]3[C@@H](CCC4=CC(=O)CC[C@@]43C)[C@@H]1CC[C@@H]2O [Testosterone],0.182
25,CC(C)[C@]12O[C@H]1[C@@H]1O[C@]13[C@]1(O[C@H]1C[C@H]1C4=C(CC[C@@]13C)C(=O)OC4)[C@@H]2O [Triptolide (PG490)],0.948 (active)
26,N#CCCN [3-Aminopropionitrile fumarate],-0.137
27,CCC1=CC2CN3CCc4c([nH]c5ccccc45)C(C(=O)OC)(C2)C13 (stereo not given) [Catharanthine sulfate],0.191
28,CCC1=C[C@@H]2CN3CCc4c([nH]c5ccccc45)[C@@](C(=O)OC)(C2)[C@@H]13 [Catharanthine tartrate],-0.101
29,CN1[C@@H]2CC[C@H]1C[C@@H](OC(=O)C(CO)c1ccccc1)C2 (stereo not given in full) [Atropine],-0.146
30,N#C[C@H](O[C@@H]1O[C@H](C(=O)O)[C@@H](O)[C@H](O)[C@H]1O)c1ccccc1 [Laetrile],0.0291
